High-throughput results (PubChem BioAssay)
Hits are enriched below; roughly 1.9% of the tested compounds scored in any of these assays.
p53null 39C tox – selectivity test: cytotoxicity in p53 null cells, nonpermissive temperature; H1299 p53-null (neo) cells, 39C, ATPlite viability, 24 h; Potency, µM (titrated, usually from 46.1 µM), actives largely listed as cytotoxic; 55,000 compounds, 0.97% hits; also: nearly all actives have a fitted effect of over 50% in size
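ATP-luminescence viability readout (ATPlite, 20 min RT) after 24 hr compound treatment at 39C of H1299-neo or H1299-p53A138V cells; titration up to 46 uM; normalized to DMSO and 100 uM tamoxifen; Hill-fit AC50.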
HTT-AS promoter – activators of huntingtin-antisense promoter activity; Potency, µM (highest dose often 57.5 µM), hits mostly activators; HEK293 HTT-AS promoter firefly luciferase reporter, 24 h; response scale: percent change from vehicle, -100% = no light; 48,000 compounds, 0.24% hits; also: nearly all actives have a fitted effect of over 55% in size
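Luminescence was read after Dual-Glo reagent and a 10 min room-temperature incubation. Values were normalized to vehicle (0% activity) and zero RLU (-100% activity). Reporter HEK293 cells had been exposed to compounds (up to 57.5 uM final) for 24 h.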
p53null 32C kill – p53 null cell cytotoxicity, permissive temperature. 55,000 compounds, 0.62% hits. Potency, µM (doses to about 46.1 µM), hits mostly cytotoxic. H1299-neo p53 null cells, ATP luminescence, 24 h, 32C; also: nearly all actives have a fitted effect of over 55% in size
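Cells lacking p53 (H1299-neo) are plated at 600 per well and allowed to settle overnight at 37C. Test compounds (up to 46 uM) are added and held 24 hours at 32C, then ATP is quantified by luminescence.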
HTT prom inh – inhibits huntingtin promoter activity | HEK293 HTT promoter firefly luciferase reporter, 24 h | Potency, µM (doses to about 57.5 µM), usual class: inhibitors | 48,000 compounds, 0.93% hits | AID 1508623; also: nearly all actives have a fitted effect of over 50% in size
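Firefly luciferase readout (Dual-Glo, 10 min RT) after 24 h, 37 °C compound exposure (final up to 57.5 uM) of HEK293 reporter cells cultured 24 h beforehand; PTC124 at 50 uM final as control inhibitor; activity scaled vehicle 0%, zero RLU -100%.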
Each line names hits and unclear results; the compound was inactive in the other large screens. Calls follow the shape of the dose curve; as a rule, active = well fitted curve in the direction sought with a large enough effect; inconclusive = small, poorly fitted or top-dose-only effect, or another doubt; inactive = no such curve, though single readings can be large; an effect the other way counts as inactive or inconclusive.

CCN(C(=O)c1ccco1)c1nnc(-c2ccc(OC)cc2)s1	p53null 39C tox 12.6µM, p53null 32C kill inconclusive (no result: HTT-AS promoter, HTT prom inh)
NC(=O)c1ccccc1N/C=C/C(=O)c1cccs1	p53null 39C tox 11µM, p53null 32C kill 13µM (no result: HTT-AS promoter, HTT prom inh)
Cc1ccc(CNc2ncnc3c2nc2n3CCCC2)cc1	none
Cc1ccc(C)c(N2CCN(CCCNC(=O)c3cnn(-c4ccccc4Cl)c3C3CCN(C(=O)OC(C)(C)C)CC3)CC2)c1	p53null 39C tox 13µM, HTT prom inh inconclusive
Cc1ccc(OCC(O)Cn2c(=N)n(CCN3CCCCC3)c3ccccc32)cc1 (stereo unspecified)	p53null 39C tox 13µM
COc1ccc(C2=C(C)C(=O)N(Cc3ccc(C(=O)Nc4cccc(F)c4)cc3)S2(=O)=O)cc1	HTT prom inh inconclusive
Cc1oc(-c2ccc(C(=O)NCc3ccccc3Cl)cc2)nc1CN1CCc2ccccc21	HTT prom inh 14µM
CC(O)C1C(=O)N2C(C(=O)O)=C(SC3CNC(C(=O)N(C)C)C3)C(C)C12 (stereo unspecified)	none (no result: p53null 39C tox, p53null 32C kill)
CC(C)c1ccc(C2Sc3ccccc3NC3=C2C(=O)c2ccccc23)cc1 (stereo unspecified)	HTT prom inh 12.6µM
COC(=O)c1ccc(NS(=O)(=O)c2ccc3[nH]c4c(c3c2)CCCC4)cc1	none
CCOC(=O)N1CCC(Nc2ccc(Cl)cc2N)CC1	none (no result: p53null 39C tox, p53null 32C kill)
COc1ccc(N(Cc2cccs2)C(=O)c2ccco2)cc1	none
COc1cc([C@@H]2c3cc4c(cc3[C@@H](O[C@@H]3O[C@@H]5CO[C@@H](c6cccs6)O[C@@H]5[C@H](O)[C@@H]3O)[C@H]3COC(=O)[C@H]23)OCO4)cc(OC)c1O	HTT prom inh inconclusive (no result: p53null 39C tox, p53null 32C kill)
CC1CCCCN1c1nc(-c2ccc(C(C)(C)C)cc2)nc2ccccc12 (stereo unspecified)	p53null 39C tox 15.8µM, p53null 32C kill 12.6µM, HTT prom inh inconclusive
Cc1nn(-c2ccccc2)c2sc(C(=O)Nc3cccc(O)c3)cc12	p53null 39C tox 25µM
CCc1ccc(NC(=O)c2cc3ccccn3n2)cc1	p53null 39C tox 7.94µM, p53null 32C kill 10µM, HTT prom inh inconclusive
O=C(Nc1ccc(F)cc1)c1ccc(Cn2nc(N3CCN(c4ccccc4)CC3)ccc2=O)o1	HTT prom inh 14.1µM
CCN1CCCC1CN (stereo unspecified)	none (no result: p53null 39C tox, p53null 32C kill)
CCC(Cc1ccccc1)NC(=O)c1ccc2nc(N3CCC(C)CC3)sc2c1 (stereo unspecified)	HTT prom inh 1.26µM
CCOc1ccc(NC(=O)Cn2c(=O)n(-c3ccccc3)c(=O)c3ccc(C(=O)NCc4ccc5c(c4)OCO5)cc32)cc1	p53null 39C tox 16µM, HTT prom inh inconclusive
CCCCN(C)CCNC(=O)C1CCN(c2nc3ccc(CC)cc3s2)CC1	p53null 39C tox 3.16µM, HTT-AS promoter inconclusive, p53null 32C kill inconclusive
C=CC(=O)N1CCc2ccc(-n3c(=O)ccc4cnc5ccc(-c6cnn(C)c6)cc5c43)cc21	HTT prom inh inconclusive (no result: p53null 39C tox, p53null 32C kill)
CCCOc1ccc(-c2nc(N3CCC(C)CC3)c3ccccc3n2)cc1	none (no result: HTT-AS promoter, HTT prom inh)
O=C(C1CC1)N1CCc2cc(Br)cc(S(=O)(=O)Nc3ccc(C(F)(F)F)cc3)c21	p53null 39C tox 16µM, p53null 32C kill inconclusive, HTT prom inh inconclusive
COc1cccc(-c2nc(CS(=O)(=O)CC(=O)N3CCN(c4ccccc4)CC3)c(C)o2)c1	HTT prom inh inconclusive
CCN(CC)CCOc1ccc(C(=C(Cl)c2ccccc2)c2ccccc2)cc1	HTT-AS promoter 24.3µM (no result: p53null 39C tox, p53null 32C kill)
CCc1c(C)c2ccc(O)c(CN3CCN(c4ccc(F)cc4)CC3)c2oc1=O	none (no result: HTT-AS promoter, HTT prom inh)
Cc1ccc(Nc2sc(C(=O)c3ccccc3)c(N)c2C(=O)Nc2ccc(Cl)cc2)cc1	HTT prom inh inconclusive
O=S(=O)(c1ccccc1)n1nc(-c2ccco2)nc1NCc1ccccc1	HTT-AS promoter 13µM
Cc1cccc(NC(=O)c2oc3c(c2C)-c2[nH]ncc2CC3)c1C	p53null 39C tox inconclusive, HTT-AS promoter inconclusive
CC1CCCN(c2nc(-c3ccccc3O)nc3ccccc23)C1 (stereo unspecified)	none
O=C(Nc1ccccc1C(F)(F)F)c1noc2c1CCCC2	none (no result: HTT-AS promoter, HTT prom inh)
COc1ccc(Cl)cc1NC(=O)CSc1nnc2[nH]c(=O)cc(-c3ccccc3)n12	p53null 32C kill 2.5µM
CC1CCCN(C(=O)c2cc3ccc4cccnc4c3[nH]2)C1 (stereo unspecified)	p53null 39C tox 2µM, p53null 32C kill 1µM, HTT prom inh inconclusive
O=C(NC1CC1)c1cccc(-c2ccc3c(NC(=O)C4CC4)n[nH]c3c2)c1	HTT prom inh inconclusive (no result: p53null 39C tox, p53null 32C kill)
CCC(=O)Oc1ccc(-c2nc3ccccc3c(=O)o2)cc1	p53null 39C tox inconclusive, p53null 32C kill inconclusive
Cc1ccc(-n2ncc(C(=O)NCCN3CCC(Cc4ccccc4)CC3)c2C2CCN(C(=O)OC(C)(C)C)CC2)cc1	p53null 39C tox 20µM, p53null 32C kill inconclusive, HTT prom inh inconclusive
Cc1ccc(NS(=O)(=O)c2ccc3nc(-c4ccccc4)[nH]c3c2)c(Br)c1	HTT prom inh inconclusive
COc1cc2ncn(-c3cc(OCc4ccccc4C(F)(F)F)c(C(N)=O)s3)c2cc1OC	none (no result: p53null 39C tox, p53null 32C kill)
N#Cc1ccccc1NC(=O)c1ccc2c(Cl)c3c(nc2c1)CCCC3	none (no result: HTT-AS promoter, HTT prom inh)
Cc1nn(-c2ccccc2)c2sc(C(=O)Nc3ccccc3Br)cc12	none
COc1cccc(-c2nnc(-c3ccc(C)o3)o2)c1	p53null 39C tox 13µM, p53null 32C kill 13µM (no result: HTT-AS promoter, HTT prom inh)
C[C@@H]1O[C@@H](O[C@H]2CC[C@@]3(C)[C@H](CC[C@@H]4[C@H]3C[C@@H](O)[C@]3(C)[C@@H](C5=CC(=O)OC5)CC[C@]43O)C2)C[C@H](O)[C@@H]1O[C@H]1C[C@H](O)[C@H](O[C@H]2C[C@H](O)[C@@H](O)[C@@H](C)O2)[C@H](C)O1 (stereo in doubt)	HTT prom inh inconclusive (no result: p53null 39C tox, p53null 32C kill)
CC(C)(C(=O)NCC(F)(F)C(F)(F)F)C(=O)N[C@@H]1C(=O)Nc2ccccc2-c2ccccc21	HTT prom inh inconclusive (no result: p53null 39C tox, p53null 32C kill)
O=C(Cc1ccc(Cl)cc1)Nc1ccc2oc(-c3ccc(F)cc3)nc2c1	none
Cc1cccc(N/C=C/C(=O)c2cccs2)c1C	p53null 32C kill 14µM (no result: p53null 39C tox, HTT-AS promoter, HTT prom inh)
CCCCOc1ccc(C(=O)Nc2onc3c2CCCC3)cc1	p53null 39C tox inconclusive, HTT-AS promoter 13µM, p53null 32C kill inconclusive
Cc1ccc2nc(-c3cccc(N)c3)[nH]c2c1	p53null 39C tox inconclusive, p53null 32C kill 12.6µM (no result: HTT-AS promoter, HTT prom inh)
CC(C)(N)c1ccc(-c2nc3ccccc3nc2-c2ccccc2)cc1	none (no result: p53null 39C tox, p53null 32C kill)
NC(=O)C1CCN(c2ncnc3c2cnn3-c2cccc(Cl)c2)CC1	HTT prom inh 4.5µM
Cc1ccc(Cc2c(C)nc3c(-c4ccccc4)c(C)[nH]n3c2=O)cc1	HTT prom inh inconclusive (no result: p53null 39C tox, p53null 32C kill)
